Data as given in PubChem BioAssay (Tox21).
Records with an inconclusive call do not appear. Unmarked numbers belong to inactive results. Calls of active or inactive are those of the source. Calls follow the shape of the dose curve; as a rule, active = well fitted activation curve with a large enough effect in the signal ratio in the repeat runs (not every such curve was filed as active); inconclusive = weak or mixed curves; inactive = flat fitted curve, though single readings scatter; the % refers to the signal ratio.
% is scaled to controls: 0 for no effect and ±100 for the full control effect.

Experiment: qHTS assay to identify small molecule agonists of the hypoxia (HIF-1) signaling pathway (AID 1224846)
Conditions: HRE-bla ME-180 cells, beta-lactamase ratio, 17 h; series mostly up to 76.8 µM
Source text: U.S. Tox21 Program National Center for Advancing Translational Sciences [NCATS] NIH Chemical Genomics Center [NCGC] U.S. Environmental Protection Agency [EPA] National Institutes of Environmental Health Sciences [NIEHS] National Toxicology Program [NTP] U.S. Food and Drug Administration [FDA] Tox21 Assay Overview: Hypoxia-inducible factor-1 (HIF-1) is the major hypoxia-regulated transcription factor that controls cellular responses to low oxygen concentration. HIF-1 is composed of two subunits: hypoxia responsive HIF-1-alpha and constitutively expressed HIF-1-beta, which is also known as aryl hydrocarbon receptor nuclear translocator. During hypoxic conditions, HIF-1-alpha heterodimerizes with HIF-1-beta and translocates into the nucleus where the HIF-1 complex binds to the hypoxia-response element (HRE) and activates expression of target genes such as VEGF (vascular endothelial growth factor). The HIF-1 pathway is essential to normal growth and development, and is involved in the pathophysiology of cancer, inflammation, and ischemia. Using a beta-lactamase reporter-gene under control of the hypoxia response element, a cell-based assay [CellSensor(TM) HRE-bla ME-180 from Life Technologies, Carlsbad, CA] was used to measure hypoxia-induced signaling. Tox21 10K library compounds were measured for their ability to induce the reporter gene activity.
Tox21 Assay Protocol Summary: HRE-bla ME-180 cells were dispensed at 2,000 cells per well in 6 uL of assay medium containing 0.5% dialyzed FBS into black wall/clear-bottom 1536-well plates using a Multidrop Combi (Thermo Scientific, Waltham, MA) dispenser. After the assay plates were incubated at 37C and 5% CO2 for 5 hrs, 23 nL of compounds dissolved in DMSO, positive controls or DMSO only was transferred to each well of the assay plate using a Pintool station (Kalypsys, San Diego, CA). The assay plates were incubated at 37C and 5% CO2 for 17 hrs. One uL of LiveBLAzerTM B/G FRET substrate (CCF4-AM) (Life Technologies) was added to each well using a Flying Reagent Dispenser (Aurora Discovery, San Diego, CA).
With `O=c1[nH]c(=O)c2[nH]c(=O)[nH]c2[nH]1` the activation was 0.359% [at 7.01 µM].
In the case of `CC1CCC(C(C)(C)S)C(=O)C1` (stereo not given), the outcome is reported as “inactive”.
With `CC(C)CCCCCCOC(=O)C1CCCCC1C(=O)OCCCCCCC(C)C` (stereo not given) the outcome was “inactive”.
For `COc1cc2c3cc1Oc1cc(ccc1O)C[C@@H]1c4c(cc(OC)c(O)c4Oc4ccc(cc4)C[C@@H]3N(C)CC2)CC[N+]1(C)C`, the outcome was “inactive”.
With `O=C1c2ccccc2-c2ccccc21` the outcome was “inactive”.
For `CCN(CC)C(=O)C1CN2CCc3cc(OC)c(OC)cc3C2CC1OC(C)=O` (stereo not given), the outcome was “inactive”.
For `CC(=O)/C=C/c1ccco1`, the outcome was “inactive”.
With `COc1ccc(N=Nc2cc(C)c(N=Nc3ccc(S(=O)(=O)O)cc3)cc2OC)cc1` the outcome was “inactive”.
For `CNC(=O)C(c1ccccc1)c1ccccc1`, the outcome was “inactive”.
With `OC[C@@H](O)[C@H](O)[C@@H](O)[C@@H](O)CO` the outcome was “inactive”.
For `CO[Si](CCCS)(OC)OC`, the outcome was “inactive”.
For `CCC(O)C(C)(C)C` (stereo not given), the outcome was “inactive”.
With `O=S(=O)(O)SSS(=O)(=O)O` the outcome was “inactive”.
In the case of `CCOC(=O)CCCCCCCCC(=O)OCC`, the outcome is reported as “inactive”.
In the case of `COC(/C=C(\C)CCC=C(C)C)OC`, the outcome is reported as “inactive”.
For `CC(=O)OCC(=O)[C@@]1(O)[C@H](OC(C)=O)C[C@H]2[C@@H]3CCC4=CC(=O)C=C[C@]4(C)[C@@]3(F)[C@@H](O)C[C@@]21C`, the outcome was “inactive”.
In the case of `CCC(C)(CCC(C)C)C(=O)[O-].CCC(C)(CCC(C)C)C(=O)[O-].[Zn+2]` (stereo not given), the outcome is reported as “inactive”.
In the case of `CCCOCCOCCOCCO`, the outcome is reported as “inactive”.
With `CC1=NN(c2ccc(S(=O)(=O)O)cc2)C(=O)C1N=Nc1ccccc1` (stereo not given) the outcome was “inactive”.
For `Cc1cccc(NC(=S)N(C)C)c1`, the outcome was “inactive”.
For `C=C[C@@H](C)CCC=C(C)C`, the outcome was “inactive”.
`Nc1ccc(/C=C/c2ccc(N)cc2S(=O)(=O)O)c(S(=O)(=O)O)c1` showed an activation of -0.978% [at 0.291 µM].
In the case of `CCCCCCCCCCCCOC(C)=O`, the outcome is reported as “inactive”.
For `O=C(Oc1ccccc1C(=O)O)c1ccccc1O`, the outcome was “inactive”.
For `CCCCC(CC)CNC(=O)CC(C)OC(=O)CCC(=O)O` (stereo not given), the outcome was “inactive”.
With `C=C(C)C(=O)OCCCCCCOC(=O)C(=C)C` the outcome was “inactive”.
For `O=C(/C=C/c1ccccc1)NCCO`, the outcome was “inactive”.
For `CCC(=O)OCCC(C)CCC=C(C)C` (stereo not given), the outcome was “inactive”.
With `Nc1nc(=O)n([C@@H]2O[C@H](CO)[C@@H](O)[C@@H]2F)cc1I` the outcome was “inactive”.
With `Cc1oc(=O)oc1CN1CCN(c2cc3c(cc2F)c(=O)c(C(=O)O)c2n3C(C)S2)CC1` (stereo not given) the outcome was “inactive”.
For `CC(=O)c1ccc2c(c1)CCCC2`, the outcome was “inactive”.
In the case of `CC(=O)OCCCc1ccccc1`, the outcome is reported as “inactive”.
In the case of `CCN(CCC#N)c1ccccc1`, the outcome is reported as “inactive”.
With `CC(=O)OC(C)c1ccccc1` (stereo not given) the outcome was “inactive”.
In the case of `CC(C)=CC(C)(C)C`, the outcome is reported as “inactive”.
With `CC(C)C(=O)c1ccccc1` the outcome was “inactive”.
For `CCOC(=O)CC#N`, the outcome was “inactive”.
With `CC(=O)Nc1ccc(C)cc1` the outcome was “inactive”.
In the case of `C[C@H]1O[C@H](O[C@H]2[C@H](O)[C@@H](O)[C@@H](O[C@H]3[C@H](O)[C@@H](O)[C@H](O)O[C@@H]3CO)O[C@@H]2CO)[C@H](O)[C@@H](O)[C@@H]1N[C@H]1C=C(CO)[C@@H](O)[C@H](O)[C@H]1O`, the outcome is reported as “inactive”.
In the case of `CC(C)(c1ccc(Oc2ccc3c(c2)C(=O)OC3=O)cc1)c1ccc(Oc2ccc3c(c2)C(=O)OC3=O)cc1`, the outcome is reported as “inactive”.
